Experimental data from PMC4336329 (PLoS ONE, 2015).
Out of some 310,000 compounds screened, about 14,000 (4.5%) showed an effect of 50% or more. The effect is printed as a negative number. The entries come from a sample that favours strong results as a whole.

molecular target: human ether-à-go-go-related gene (hERG) potassium channel (human, UniProt Q12809); test: primary screen, population patch clamp on CHO cells stably expressing hERG; higher = less effect of the substance
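Note: peak tail current of the secondary pulse compared with the same well before compound.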

Sequence of human ether-à-go-go-related gene (hERG) potassium channel (Q12809 whole entry, looked up): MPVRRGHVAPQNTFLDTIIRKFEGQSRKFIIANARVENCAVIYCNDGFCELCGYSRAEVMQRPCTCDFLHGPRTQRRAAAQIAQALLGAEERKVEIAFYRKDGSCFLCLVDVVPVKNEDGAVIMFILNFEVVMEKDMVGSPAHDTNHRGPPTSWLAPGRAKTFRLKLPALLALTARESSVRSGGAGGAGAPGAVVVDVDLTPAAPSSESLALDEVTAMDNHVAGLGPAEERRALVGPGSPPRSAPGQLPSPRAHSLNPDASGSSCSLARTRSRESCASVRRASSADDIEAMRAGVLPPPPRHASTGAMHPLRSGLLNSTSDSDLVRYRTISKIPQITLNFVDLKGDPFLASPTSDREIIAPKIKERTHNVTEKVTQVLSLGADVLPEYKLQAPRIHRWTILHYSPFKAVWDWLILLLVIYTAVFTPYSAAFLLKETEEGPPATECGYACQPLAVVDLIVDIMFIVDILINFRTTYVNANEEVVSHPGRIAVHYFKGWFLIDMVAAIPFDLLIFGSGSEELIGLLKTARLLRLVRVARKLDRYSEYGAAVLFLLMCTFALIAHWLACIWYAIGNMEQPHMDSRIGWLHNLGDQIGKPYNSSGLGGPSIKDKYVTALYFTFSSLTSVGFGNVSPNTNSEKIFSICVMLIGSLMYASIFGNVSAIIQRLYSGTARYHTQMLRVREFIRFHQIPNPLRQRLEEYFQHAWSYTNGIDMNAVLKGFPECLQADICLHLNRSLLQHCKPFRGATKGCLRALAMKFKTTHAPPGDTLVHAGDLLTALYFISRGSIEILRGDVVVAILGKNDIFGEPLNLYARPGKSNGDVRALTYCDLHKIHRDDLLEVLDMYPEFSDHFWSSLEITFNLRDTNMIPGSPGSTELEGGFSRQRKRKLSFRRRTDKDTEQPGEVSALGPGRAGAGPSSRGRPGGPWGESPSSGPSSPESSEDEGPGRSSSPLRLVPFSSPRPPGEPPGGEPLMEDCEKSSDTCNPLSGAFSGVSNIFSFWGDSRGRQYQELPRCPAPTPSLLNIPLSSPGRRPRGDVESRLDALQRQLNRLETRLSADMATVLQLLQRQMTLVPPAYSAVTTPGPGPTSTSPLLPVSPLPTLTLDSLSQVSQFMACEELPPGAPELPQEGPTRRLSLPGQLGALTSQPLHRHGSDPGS

Row | SMILES | hERG current change (%, negative = inhibition) at 10uM [%]
1 | CCN(CC(=O)Nc1c(F)cccc1F)C(=O)Cc1csc(-c2ccc(OC)c(OC)c2)n1 | -2.82
2 | CCOC(=O)C1=C(COC(=O)c2ccc([N+](=O)[O-])o2)NC(=O)NC1C (stereo not drawn) | -7.36
3 | CCN1CCN(C(=S)Nc2sc(C)c(-c3ccccc3)c2C(=O)OC)CC1 | 15.3
4 | CC(=O)N1CCN(c2ccc(NC(=O)c3ccco3)cc2Cl)CC1 | 0.303
5 | CCOc1ccc(CN(C)C(=O)[C@H](Cc2ccccc2)NC(=O)OCc2ccccc2)cc1OC | -15.7
6 | CCN(CC)C1CCN(C(=O)c2cc(COc3ccccc3SC)on2)C1 (stereo not drawn) | -68.4
7 | CCOC(=O)c1c(NC(=O)C[n+]2ccc(Cc3ccccc3)cc2)sc(C)c1C.[Cl-] | -43.5
8 | CCOC(=O)C(=O)N/N=C/c1ccco1 | 11.3
9 | CC(NCc1ccccc1Cl)C(O)c1ccccc1.Cl (stereo not drawn) | 4.31
10 | CCn1ccnc1CN1CCc2c([nH]c3ccccc23)C1C1CCCCC1 (stereo not drawn) | -19.4
11 | O=C(O)CCC(=O)Nc1ccccc1C(=O)Nc1ccccc1 | 15.6
12 | COc1ccc(CCNC(=O)c2cc3c(=O)n4cccc(C)c4nc3n(CCCN3CCOCC3)c2=N)cc1 | -76.2
13 | CCOc1ccc(NC(=O)CN2CCc3ccccc3C2)cc1 | -6.01
14 | COc1cccc(-n2c(SCC(=O)NCCc3ccccc3)nnc2-c2ccoc2C)c1 | -76.8
15 | CCOc1cc(CNc2ccc3[nH]c(=O)[nH]c3c2)ccc1OCC(=O)NC(C)(C)C | 12.4
16 | O=C(NCc1ccc(OC(F)(F)F)cc1)c1cc(-c2ccccc2)nn1CC1CC(c2cccnc2)=NO1 (stereo not drawn) | -57.4
17 | CN(CC1CCCN(CCc2cccc(C(F)(F)F)c2)C1)C(=O)c1ccc2nc[nH]c2c1 (stereo not drawn) | -33.1
18 | Cc1ccc(NC(=O)CSc2nc3ccccc3c(=O)n2CCCC(=O)N2CCCC2)cc1 | -44.5
19 | O=C(NCC1CCCO1)c1ccc(Oc2ccc([N+](=O)[O-])cc2)cc1 (stereo not drawn) | -60.8
20 | CCOC(=O)N1CCN(c2nc3ccccc3nc2C(C#N)C(=O)NCCc2ccccc2)CC1 (stereo not drawn) | 7.98
21 | COc1ccc(OCc2cccc(C(=O)N3CCCC3)c2)cc1 | -3.08
22 | Cc1ccc(C(=O)OCC(=O)Nc2cccc(S(=O)(=O)N3CCOCC3)c2)o1 | -53.1
23 | Cc1ccc(S(=O)(=O)N2CCC(C(=O)NCCCN3CCCC3=O)CC2)cc1C | 7.98

Row | SMILES | hERG current change (%, negative = inhibition) at 10uM [%]
24 | O=C(CN(Cc1ccccc1)S(=O)(=O)c1ccccc1)N/N=C/c1ccc2c(c1)OCO2 | 8.28
25 | CC1CCC(NC(=O)CNC(=O)c2cccs2)CC1 (stereo not drawn) | 7.33
26 | COCCN1C(=O)/C(=C/c2ccc(OCc3ccc(C(=O)O)cc3)c(OC)c2)SC1=Nc1ccccc1 | 7.58
27 | CCOc1cccc(-c2nn3c(-c4cc(C)[nH]n4)nnc3s2)c1 | -58.2
28 | CCC(=O)c1c[nH]c(C(=O)NCc2ccccc2OC)c1 | -6.15
29 | O=C(CNC(=O)c1ccccc1)OCCCOC(=O)CNC(=O)c1ccccc1 | 11.8
30 | CCCc1nnc(NC(=O)CN2CCN(C)CC2)s1.Cl | -1.91
31 | Cc1ccnc(NC(=O)c2cc3ccccc3oc2=O)c1 | 8.47
32 | Cc1c(C#N)c(NC(=O)CCl)n(Cc2cccs2)c1C | -11.4
33 | CC(=O)n1cc([C@H]2C=C(C(=O)N3CCN(Cc4ccccc4)CC3)O[C@@H](OCCCCO)C2)c2ccccc21 | -42.5
34 | O=c1[nH]c2ccc(Cl)cc2c(-c2ccccc2)c1N1CCN(c2ccccn2)CC1 | 6.61
35 | O=C(CC1NC(=O)NC1=O)Nc1ccccc1 (stereo not drawn) | -0.537
36 | Cc1ccc(NC(=O)/C(=C\c2ccccc2)NC(=O)/C=C/c2ccccc2)cc1 | -12.9
37 | O=C(CN1CCN(CC(=O)Nc2ccccn2)CC1)Nc1ccccn1 | -36
38 | Cc1cc(C)c(C)c(S(=O)(=O)N2CCC(C(=O)Nc3ccccc3N3CCOCC3)CC2)c1C | -8.54
39 | Cc1ccc([N+](=O)[O-])cc1NC(=O)C(C)N1CCCCC1 (stereo not drawn) | 30.2
40 | CC(=O)Nc1ccc(S(=O)(=O)N(CCCN2CCOCC2)Cc2cccs2)cc1.O=C(O)C(=O)O | -20.9
41 | [Cl-].c1ccc(C[n+]2cccc3c4ccccc4ccc32)cc1 | -15
42 | Cc1ccc(NC(=O)C(c2ccccc2)N2CCN(CC(=O)N3CCOCC3)CC2)cc1Cl (stereo not drawn) | -67.4
43 | O=C(c1ccccc1-c1nc(-c2ccccc2)no1)N1CCCC1 | -4.86
44 | CCN(CC)CCCNC(=S)N(Cc1cccnc1)Cc1cc2cccc(C)c2[nH]c1=O | -1.68
45 | CC(C)(C)c1cc(NC(=O)c2ccc(OC3CCCC3)cc2)no1 | 14.2
46 | CCn1cc(C2N3CC4(C)CN2CC(C)(C3)C4=O)c2ccccc21 (stereo not drawn) | 7.47

Row | SMILES | hERG current change (%, negative = inhibition) at 10uM [%]
47 | CS(=O)(=O)O.OC(c1cc(C(F)(F)F)nc2c(Cl)cc(Cl)cc12)C1CCCCN1 (stereo not drawn) | -23.8
48 | CCc1ccc(-c2nc(SCC(=O)NC3CCS(=O)(=O)C3)n[nH]2)cc1 (stereo not drawn) | 4.84
49 | Cc1c(CN2CCc3c([nH]c4ccccc34)C2CC(C)C)cnn1C (stereo not drawn) | -36
50 | CCOC(=O)C1CCCN(C(=O)c2cc(CN3C(=O)c4ccccc4C3=O)ccc2OC)C1 (stereo not drawn) | -9.55
51 | COc1cc2cnc(-c3ccccc3)c(-c3cc(OC)c(OC)c(OC)c3)c2cc1OC | -0.323
52 | CCc1cc2c(=O)c(-c3nc(C)cs3)c(CCCC(=O)O)oc2cc1O | 29.7
53 | CCOc1cc(/C=N/NC(=O)c2nn(C)cc2Br)ccc1OCc1ccccc1Cl | -14.7
54 | O=C(CSc1nc2nn(-c3ccccc3)c(=O)c-2c2n1CCCCC2)Nc1ccc(F)cc1F | -63.2
55 | COC(=O)c1ccc(-c2noc(CN(Cc3ccncc3)CC3CCCO3)n2)cc1 (stereo not drawn) | -28.5
56 | Cc1nc2ccccc2n1C1CCN(CC(=O)NCc2ccc(F)cc2)CC1 | -58
57 | COc1ccc(C(O)(CCc2ccccc2)CCN2CCCCC2)cc1.Cl (stereo not drawn) | -17.5
58 | O=C(O)c1cccc(NS(=O)(=O)c2ccc(Oc3ccc(S(=O)(=O)Nc4cccc(C(=O)O)c4)cc3)cc2)c1 | 20.3
59 | CCN(CC(=O)NCCc1ccc(S(N)(=O)=O)cc1)Cc1nc2ccccc2c(=O)[nH]1 | 17.9
60 | O=C(COc1ccccc1)N1CCN(C2CC3CCC2C3)CC1 (stereo not drawn) | 7.39
61 | Cc1nc2cc(-c3ccccc3)nn2c(C)c1CCC(=O)N1CCC2(CC1)OCCO2 | -47.2
62 | c1ccc(Nc2ccccn2)nc1 | 7.19
63 | COc1cccc(-c2nn(-c3ccc(C)cc3)cc2C(=O)N2CCN(C3CCS(=O)(=O)C3)CC2)c1 (stereo not drawn) | -57
64 | O=C(c1ccccc1)c1cc([N+](=O)[O-])ccc1N1CCCC1 | -12
65 | CCn1cc(CN2CCC(n3nccc3NC(=O)CCCc3ccccc3)CC2)c(C)n1 | -28.4
66 | CCSc1nnc(NC(=O)Cc2ccccc2OC)s1 | 13
67 | Cc1ccc(-c2nnc(CSc3nnc(COc4ccccc4)n3-c3ccc(C)cc3)o2)cc1 | -7.47
68 | O=C(CN1CCN(c2ccccc2)CC1)Nc1nccs1 | 5.11
69 | O=C(O)C(=O)O.OC(CNCCc1ccc(C(F)(F)F)cc1)COC(c1ccccc1)c1ccccc1 (stereo not drawn) | -34.7

Row | SMILES | hERG current change (%, negative = inhibition) at 10uM [%]
70 | Cl.NS(=O)(=O)c1ccc(CCNCC#Cc2ccccc2)cc1 | -21.6
71 | O=C(c1ccc(NC(=O)C2(c3ccccc3)CCOCC2)cc1)N1CCOCC1 | 9.8
72 | COc1cc(NC(=O)CSc2nnc3ccc(-c4cccnc4)nn23)cc(OC)c1 | -9.05
73 | COc1ccc2c(c1)C=C(C(=O)NCc1ccc(Cl)cc1)CO2 | -67
74 | CCOC(=O)N1CCN(C(=O)c2sc3nc(-c4ccc(F)cc4)cn3c2C)CC1 | -62.1
75 | O=C(c1ccccc1)N1CCN(c2ccc(Cl)cc2)CC1 | -25.1
76 | O=C(NC1CCCC1)c1cc(-c2ccc(Cl)cc2Cl)on1 | 7.16
77 | COc1ccc(Cn2c(SC)nc3ccccc32)cc1[N+](=O)[O-] | 13.9
78 | CCN(CC)C(=O)CCc1nnc(CCc2c[nH]c3ccccc23)o1 | 6.93
79 | CN1CCN(Cc2nc(N)nc(Nc3ccc4c(c3)OCCO4)n2)CC1 | -26.1
80 | CCOC(=O)c1c(S(=O)(=O)NCc2cccs2)c(C)n(C)c1C | -12.1
81 | CCCn1c(CN2CCN(C)CC2)nc2ccccc21 | -9.68
82 | CN(C)C(=C(C#N)C#N)N1CCN(c2ccc(Cl)c(Cl)c2)CC1 | -63.2
83 | Cn1c(O)c(/C=C2\N=c3ccccc3=C2CCNC(=S)NC2CC2)c(=O)n(C)c1=O | -44.6
84 | Cn1c(SCC(=O)OCc2ccccc2)nnc1-c1ccco1 | 0.0583
85 | O=C(NCc1ccccn1)c1cn(-c2ccccc2)nc1-c1ccc(Cl)cc1 | -1.67
86 | O=C(c1ccncc1)c1ccc(N2CCN(C3CC(=O)N(Cc4ccccc4)C3=O)CC2)cc1 (stereo not drawn) | -76.2
87 | O=C(CN(C(=O)c1ccc(Cl)cc1)N1C(=O)C2CCCCC2C1=O)c1ccc(Cl)cc1 (stereo not drawn) | 15.1
88 | C=C(C)c1cccc(C(C)(C)NC(=O)N2CCN(c3ccccc3OC)CC2)c1 | 4.28
89 | Nc1ccccc1-[n+]1c(-c2ccccc2)cc(-c2ccccc2)cc1-c1ccccc1.[O-][Cl+3]([O-])([O-])[O-] | -50.9
90 | Cc1ccc(S(=O)(=O)CC(=O)N2CCN(c3ccccc3F)CC2)cc1 | -16.8
